# About 79,000 compounds went through this panel and 15% of them were active in at least one assay; those are over-represented in the sample as a whole. A number with no mark means an inactive call. Active and inactive are the calls of the source. Rule as the data show it: active = growth inhibition above about 70%; inactive = the rest.
# Tests used:
# [1] = NCI Yeast Anticancer Drug Screen. Data for the rad50 strain (AID 155);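 also: 0% = growth of vehicle-only cultures of the same strain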; conditions: S. cerevisiae rad50 strain growth inhibition; at 50.0 µM; active compounds read high
# Outline: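 Genetically altered yeast (DNA repair pathway); compound treatment; growth inhibition vs vehicle ctrl.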
# [2] = NCI Yeast Anticancer Drug Screen. Data for the mec2-1 strain (AID 157); conditions: S. cerevisiae mec2-1 strain, at 50.0 µM, active compounds read high
# Outline: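 Test agents were screened against the mec2-1 yeast strain, with defined DNA repair or cell cycle alteration. Growth was scored as inhibition against vehicle-only controls.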
# [3] = NCI Yeast Anticancer Drug Screen. Data for the sgs1 mgt1 strain (AID 161);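 also: 0% = growth of cultures given vehicle only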; conditions: S. cerevisiae sgs1 mgt1 strain, at 50.0 µM, active compounds read high
# Outline: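 Genetically altered yeast, compound exposure, growth inhibition relative to vehicle.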
# [4] = NCI Yeast Anticancer Drug Screen. Data for the cln2 rad14 strain (AID 165);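 also: 0% = growth equal to vehicle treated cultures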; conditions: S. cerevisiae cln2 rad14 strain, at 50.0 µM, active compounds read high
# Outline: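 Growth of compound-exposed yeast (cln2 rad14 genotype) measured and expressed as inhibition relative to vehicle.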
# [5] = NCI Yeast Anticancer Drug Screen. Data for the bub3 strain (AID 167); conditions: S. cerevisiae bub3 mutant strain, at 50.0 µM, active compounds read high
# Outline: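 Yeast carrying a defined mutation is treated with each compound, and growth is compared with that of vehicle-exposed cells to give inhibition.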
# [6] = NCI Yeast Anticancer Drug Screen. Data for the mlh1 rad18 strain (AID 175); conditions: S. cerevisiae mlh1 rad18 strain growth inhibition; at 50.0 µM; active compounds read high
# Outline: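 In this whole-cell yeast screen, a strain with altered DNA damage repair is challenged with compound, and its growth is measured against matched vehicle-treated controls.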
Compound,growth inhibition [1],growth inhibition [2],growth inhibition [3],growth inhibition [4],growth inhibition [5],growth inhibition [6]
COc1ccc(C(=O)CC(Sc2ccccc2N)c2ccc(OC)cc2)cc1 (stereo not given),-16.6%,-17.9%,8.95%,-10%,6.3%,-7.3%
CCCCn1c(=O)cc(C(=O)O)c2ccccc21,1.7%,-12.7%,-0.5%,-9.25%,-7.9%,0.05%
C[C@@H](CC(=O)O)OC1OC(COC(=O)C(C)(C)C)C(OC(=O)C(C)(C)C)C(OC(=O)C(C)(C)C)C1OC(=O)C(C)(C)C (stereo not given in full),4.25%,-45.1%,-17.7%,7%,-15.5%,85.8% (active)
CC1(C)CC(OP(=O)(OC2CC(C)(C)N(O)C(C)(C)C2)c2ccccc2)CC(C)(C)N1O,32.1%,8.45%,11.1%,-21.1%,6.3%,6.5%
CC(=O)Nc1nc(NC(C)=O)c2nc(CCN(C)c3ccc(C(=O)O)cc3)cnc2n1,-9.05%,-18.4%,-5.6%,-5.25%,-40.5%,2.15%
COC(=O)CC1C2(C)C3=C(C)C(c4ccoc4)CC3OC2C2OC(=O)C3(C)C=CC(=O)C1(C)C23 (stereo not given),85% (active),84.2% (active),79.2% (active),81% (active),82% (active),90.3% (active)
O=C(O)CC(Cc1ccc2c(c1)OCO2)C(=O)O (stereo not given),-5.6%,-2.35%,-34.2%,-33.9%,-54.6%,2.55%
C/C(CCC1CCCCC1)=N/Nc1ccc([N+](=O)[O-])cc1[N+](=O)[O-],24%,8.9%,22.8%,16.5%,6.95%,5.55%
C/C(=N/NC(=O)NN)c1cccc(O)c1,3.1%,-11.8%,-16.6%,2.15%,-4.5%,-19.2%
Nn1c(-c2ccccc2)n[nH]c1=O,18.7%,-15.7%,16.5%,25.9%,3.25%,9.45%
C/C(=N\NS(=O)(=O)c1ccc(N)cc1)c1ccc(C)cc1C,-12.9%,-19.6%,0.8%,-5.25%,-28.6%,-16.5%
CCOC(=O)c1ccc(C#N)cc1,-8%,-57.3%,-11.2%,-7.6%,-15.7%,5.45%
CC1CCc2[nH]nc(CC3CC(=O)NC(=O)C3)c2C1 (stereo not given),15.9%,-2.2%,10.8%,27.2%,-7.35%,3.7%
Cc1ccc(S(=O)CC(Cl)c2ccccc2)cc1 (stereo not given),-26.6%,4.2%,13.2%,56%,14.3%,21.1%
O=C(O)c1ccc(N2CCOCC2)cc1,-20%,-13.5%,-15.4%,-15.6%,-9.3%,6.6%
Nc1ncnc2c1ncn2[C@@H]1C[C@H]1CO,-39.6%,10.8%,-23.6%,12.1%,20.6%,-23.4%
O=c1c(-c2c(-c3ccccc3)oc3ccc(Cl)cc3c2=O)c(-c2ccccc2)oc2ccc(Cl)cc12,18.9%,3.9%,5.3%,7.25%,17.3%,3.75%
Cc1cccc(-c2cc(=O)c3c(C)cc(C)nc3[nH]2)c1,-2.1%,2.7%,21.9%,24.8%,24.1%,-39.4%
S=C(Nc1ccc2c(c1)Cc1ccccc1-2)Nc1ccc2c(c1)Cc1ccccc1-2,25.8%,18.9%,-39.7%,-12.7%,27%,31%
Cc1ccccc1N(CCC#N)C1=NN(C(=O)CC(=O)Nc2ccc(Cl)cc2)C(c2ccccc2)C1 (stereo not given),6.35%,-9.05%,-0.2%,15%,-16.1%,-5.35%

Compound,growth inhibition [1],growth inhibition [2],growth inhibition [3],growth inhibition [4],growth inhibition [5],growth inhibition [6]
COC(=O)c1ccc(-c2nc(C#N)c(N)o2)cc1,5.9%,19.1%,-11.1%,-1.45%,-14.8%,-43%
COC(=O)C(Nc1ccc(OC)cc1)c1ccccc1 (stereo not given),-3.85%,-1.35%,-8.6%,-21.6%,4%,-13.6%
C=CC(C)n1cnc2c1c(=O)n(C)c(=O)n2C (stereo not given),-5.1%,-9.35%,-11.2%,-35%,-5.4%,2.8%
O=C(NNc1ccccc1)/C(=C/c1ccc2c(c1)OCO2)NC(=O)c1ccccc1,15.8%,9.5%,-29.6%,-6.2%,1.35%,4.55%
CCCC(=O)c1ccccc1,35.5%,3%,19.9%,15%,26.1%,21.9%
COC(=O)/C=C/c1ccc2c(c1)CCCC2,18.1%,15.1%,10.6%,-8.7%,22.2%,24.4%
CCCCNc1nc(C#N)c(N)s1,3.6%,-3.35%,-12.7%,11.3%,11.7%,8.55%
NC(Cc1ccc(O)cc1)C(=O)NCCS(=O)(=O)O (stereo not given),1.5%,9.85%,26.7%,11.2%,18.6%,0.65%
Nc1ccn([C@@H]2C=C(CO)[C@@H](O)[C@H]2O)c(=O)n1,-16.1%,-20.6%,-22.5%,-13.3%,-10.4%,-21.9%
CN(C)CCNC(=O)C(C)(C)Oc1ccc(C(=O)c2ccc(Cl)cc2)cc1Cl,-1.55%,6.1%,-18.1%,-21.6%,-30.8%,40.2%
CCC(=O)N1C(=O)OCC1C(C)C (stereo not given),-2.8%,-21.4%,-22.3%,13.1%,-9.35%,14.8%
COC(=O)C(C(=O)C(=O)Nc1cccc([N+](=O)[O-])c1)c1nc2ccc([N+](=O)[O-])cc2[nH]c1=O (stereo not given),37.6%,17.6%,-10.2%,-37.8%,9.2%,46.5%
Cc1ccc(S(=O)(=O)OCC23CCC(CO)(CC2)CC3)cc1,9.75%,-2.45%,-0.85%,15.7%,27.2%,14.2%
CC(C)=CCNc1nc(Cl)nc2nc[nH]c12,-28.1%,-8%,-59%,-14.5%,-19.4%,-67.7%
O=C(O)c1cccc(F)c1C(=O)c1ccc2ccccc2c1,-13.7%,4.15%,-12.8%,-15.2%,-22.1%,-9.7%
COC(=O)C1C2C=CC(CC2)C1C(=O)OC (stereo not given),1.9%,5.65%,-0.3%,-22.1%,-10.8%,7.95%
CCOC(=O)c1sc(SC)nc1NC(=O)c1ccc(Cl)cc1,-26.6%,19.8%,-49.6%,0.7%,-2.55%,-24.7%
CC(=O)Nc1ccccc1OC(=O)c1ccccc1,4.4%,-4.4%,2.6%,11.9%,1.8%,-2.5%
Nc1nnc(Sc2n[nH]c(=O)[nH]c2=O)s1,-8.8%,-2.6%,-14.3%,-0.2%,-4.9%,-8.05%
O=c1[nH]c(=O)n(C2CC3OCC3O2)cc1F (stereo not given),-14.2%,35.7%,-9.05%,20.1%,-13.5%,11.2%
